Compound activity deposited in PubChem by several laboratories.
Only some compounds are listed: those with a hit (about 3.2% of all), similar ones and a draw of the others.
TMEM16A inh: TMEM16A chloride channel inhibitors, primary screen, cell-based, HTS. 310,000 tested, 1.2% active. Anoctamin-1 (Mus musculus), Q8BHY3. HEK293 TMEM16A/YFP iodide influx fluorescence, ionomycin. normalized B-score (activity score, 25-100; higher = stronger inhibition) at 10 µM;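 active = ratio plate-corrected score three or more library SD toward inhibition, starting fluorescence score within five deviations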;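 also: score derived from kinetic fluorescence span divided by baseline fluorescence per well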
CHT allo act: CHT positive allosteric modulators, primary screen, cell-based, membrane potential dye, choline EC20; High affinity choline transporter 1 (Homo sapiens), Q9GZV3; CHT-expressing cells; stronger effect = higher value; LV-AA mutant CHT in HEK293 cells; B-score at 10 µM; 310,000 tested, 0.49% active;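 active = initial fluorescence not abnormally high and integrated response B-score, plate-corrected, over 3 SD above library mean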
CHT block: inhibitors of human choline transporter CHT; 310,000 tested, 0.86% active; B-score at 10 µM; CHT-expressing cells, membrane potential dye, choline response; stronger effect = lower value; AID 488975, 2010; High affinity choline transporter 1 (Homo sapiens), Q9GZV3;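 active = B-score over 3 SD under the library average, and starting fluorescence ratio not unusually high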;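 also: choline stimulus applied at its EC90 after an EC20 pre-addition; B-score computed on integrated fluorescence ratio after choline addition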
ANO1 activ: TMEM16A chloride channel activators or potentiators, primary screen, cell-based, HTS; Anoctamin-1 (Mus musculus), Q8BHY3; HEK293 TMEM16A/YFP-H148Q/I152L, iodide quench fluorescence; stronger effect = lower value; B-score at 10 µM; 340,000 tested, 0.3% active; AID 623877, 2012;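 active = fluorescence-ratio B-score plate-corrected deviation score at least 3 library SD below zero, with starting fluorescence score within 5 deviations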;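 also: channel opened by trigger with iodide after compound preincubation; score built on the fluorescence ratio of max minus min over baseline; more negative score means more quench and so TMEM16A activation or potentiation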
PHOSPHO1 inh: PubChem AID 1565; recombinant PHOSPHO1, absorbance phosphatase assay; Phosphoethanolamine/phosphocholine phosphatase (Homo sapiens), Q8TCT1; 290,000 tested, 1.1% active; inhibition, % at 13.3 µM; in the data active = inhibition above about 60%
HDAC3 inhib: HDAC3 deacetylase inhibitors, primary screen, biochemical, fluorescence, cell-free homogeneous; recombinant HDAC3, fluorogenic peptide/trypsin coupled; inhibition, % at 8.3 µM; AID 2718, 2010; Histone deacetylase 3 (Homo sapiens), O15379; 320,000 tested, 0.15% active; in the data active = inhibition above about 26%, passing the limit was not always enough
Target sequence (O15379 whole entry, looked up): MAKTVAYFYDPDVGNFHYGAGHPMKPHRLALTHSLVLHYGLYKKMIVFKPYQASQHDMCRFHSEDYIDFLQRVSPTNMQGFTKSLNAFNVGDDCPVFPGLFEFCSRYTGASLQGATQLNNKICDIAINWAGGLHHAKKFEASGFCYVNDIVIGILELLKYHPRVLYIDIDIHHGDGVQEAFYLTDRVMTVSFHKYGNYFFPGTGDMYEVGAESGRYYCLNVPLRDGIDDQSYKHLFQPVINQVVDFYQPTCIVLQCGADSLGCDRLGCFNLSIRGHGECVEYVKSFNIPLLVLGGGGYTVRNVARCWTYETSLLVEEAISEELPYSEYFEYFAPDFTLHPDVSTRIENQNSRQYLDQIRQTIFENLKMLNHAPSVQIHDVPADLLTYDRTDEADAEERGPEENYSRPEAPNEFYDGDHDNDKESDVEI
CHT act confirm: CHT activators, confirmation, cell-based, membrane potential dye, duplicate | shares compounds with CHT allo act | CHT-expressing cells, membrane potential dye fluorescence (FDSS); % of choline EC20–EC90 response window; HEK293 expressing CHT LV-AA mutant; choline added at its EC20 | activation, % at 10 µM | 2,500 tested, 91% active;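 active = primary screen active, with duplicate mean activation above negative control mean plus 3 SD, cut at about 11% in these data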
HEK293 MP dye: membrane potential response in parental HEK293 cells, counter-screen for CHT activator project, cell-based, membrane potential dye; 2,500 tested, 62% active; ratio readout change at 10 µM, hits read low; membrane potential dye fluorescence (FDSS); measured after EC20 choline addition; shares compounds with CHT allo act;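 active = duplicate-averaged ratio beyond 3 SD from buffer wells, up or down, though filed actives are nearly all decreases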
Numbers without * were called inactive; i = inactive; x = no result given.

SMILES	TMEM16A inh	CHT allo act	CHT block	ANO1 activ	PHOSPHO1 inh	HDAC3 inhib	CHT act confirm	HEK293 MP dye
O=C(COC(=O)c1ccc(O)cc1)NC(=O)NCc1ccccc1	x	x	x	i	x	2	x	x
COc1cc(NC(=O)c2c(-c3ccccc3Cl)noc2C)c2ncccc2c1	i	7.8*	i	i	x	3	8	i
Cc1ccc(C(C)C)c(OCC(=O)N/N=C/c2cccn2C)c1	i	i	i	i	22	9	x	x
Cc1noc(C)c1C(=O)Nc1sccc1C(N)=O	x	x	x	i	x	-2	x	x
CCN(CC)S(=O)(=O)c1ccc(-c2cn3cc(Cl)ccc3n2)cc1	i	i	i	i	30	-6	x	x
O=C(c1ccco1)N1CCN(C(=O)c2ccco2)C1=S	x	x	x	i	x	x	x	x
CCC(C)NC(=O)[C@@H]1CSC2c3ccccc3C(=O)N21 (some centres undefined)	i	i	i	i	36	0	x	x
CCOC(=O)c1sc(=S)n(-c2ccc(OC)cc2)c1N	i	i	i	i	20	-1	13*	i
COc1ccc(S(=O)(=O)N2c3ccc(F)cc3CCC2C)cc1 (centres undefined)	i	i	i	i	x	2	44*	i
O=C(CCCCn1c(=O)c2ccccc2n(Cc2ccccc2)c1=O)NC1CCN(Cc2ccccc2)CC1	i	i	i	i	-13	-2	35*	-29*
CC(C)CN(C(=O)CSc1nnc(-c2cccs2)n1N)c1c(N)n(Cc2ccccc2)c(=O)[nH]c1=O	i	6.7*	i	i	x	x	26*	i
c1ccc(-c2cc3ccccc3[nH]2)cc1	i	i	i	i	10	-22	x	x
CCCCN(CCCC)CCNC(=O)CSCc1ccc(C)cc1	i	i	i	i	58	-1	35*	i
Cc1nccn1CC(=O)c1ccc(O)c(O)c1	x	x	x	i	x	-3	x	x
CCOc1ccc(NC(=O)CN(c2ccc([N+](=O)[O-])cc2)S(=O)(=O)c2ccccc2)cc1	i	i	i	i	4	-3	x	x
CCCCCCCCCCCCCCCC[n+]1ccc(/C=N/O)cc1	i	i	i	i	24	9	x	x
CCCCNC(=O)c1sc(=S)n2c1[nH]c(=O)c1ccc(C(=O)NCCc3ccc(OC)c(OC)c3)cc12	i	i	i	i	44	0	x	x
O=C(NC1CCCCC1)C(c1ccc2ncccc2c1)N(Cc1ccco1)C(=O)c1ccc2c(c1)OCCO2 (centres undefined)	i	i	i	i	24	1	x	x
CN1CCN(c2nc(-c3ccccn3)nc3ccccc23)CC1	i	9.1*	i	i	2	5	55*	-94*
COc1cc(OC)cc(C(=O)N2CCCC(c3nc(-c4ccc(C)o4)no3)C2)c1 (centres undefined)	i	i	i	i	19	-10	x	x
CCC(CC)COC(=O)C(C#N)c1nc2ccccc2nc1N1CCN(CC)CC1 (centres undefined)	i	i	i	i	26	15	32*	-37*
COc1ccc(CCN2C(=O)c3ccccc3NC2c2cc(Cl)c(O)c(OC)c2)cc1 (centres undefined)	i	8.3*	i	i	-6	-1	24*	i
Cn1c(=O)c2c(SCCN3CCOCC3)nc(C3CCCC3)nc2n(C)c1=O	i	7.4*	i	i	44	4	42*	-30*
Cc1cc(=O)oc2cc(OCC(=O)N3CCC(O)CC3)c(Cl)cc12	i	i	i	i	23	-2	25*	-21*
CC(Oc1ccccc1)C(=O)N(CCC1=CCCCC1)c1c(N)n(Cc2ccccc2)c(=O)[nH]c1=O (centres undefined)	i	i	i	i	-17	4	11*	i
SMILES	TMEM16A inh	CHT allo act	CHT block	ANO1 activ	PHOSPHO1 inh	HDAC3 inhib	CHT act confirm	HEK293 MP dye
Cc1nc2sc3c(c2c(=N)n1N)CC(C)(C)OC3	i	8.4*	i	i	22	-4	63*	-47*
Oc1c(CN2CCc3ccccc3C2)cc(Cl)c2cccnc12	i	i	i	i	30	-3	x	x
CCN(CC)c1ccc(-c2c(C#N)c(N)nc(OC)c2C#N)cc1	i	i	i	i	50	0	x	x
COc1ccc(-n2cc(-c3ccccc3)[n+]3c2CCCCC3)cc1	i	6.5*	i	i	6	-5	55*	i
COc1cc(C(=O)N/N=C/c2ccsc2C)cc(OC)c1OC	i	i	i	i	-5	0	19*	i
O=C(NCC(c1ccco1)N1CCc2ccccc21)c1ccccc1F (centres undefined)	i	i	i	i	x	-11	x	x
CC(C)c1nc2oc3c(NCC4CCCO4)ncnc3c2c2c1CCC2 (centres undefined)	i	i	i	i	-14	-27	x	x
CCOC(=O)c1sc(NC(=O)Cc2ccccc2OC)nc1C	i	i	i	i	24	1	15*	i
Cc1cc(N2CCOCC2)c2c(N)c(Br)cc(C)c2n1	i	9.8*	i	i	1	4	45*	-66*
COCCN(C(=O)Cn1nnc2ccccc21)C(C(=O)NC1CCCC1)c1ccc(OC)cc1OC (centres undefined)	i	i	i	i	-7	2	x	x
CNC(=S)N/N=C/c1cc(C)n(-c2ccc(Cl)c(Cl)c2)c1C	i	9.3*	i	i	-18	-5	8	i
CCOC(=O)C1C(C)N=C2SCC(=O)N2C1c1cccc(Br)c1 (centres undefined)	i	i	i	i	1	9	6	i
COc1ccc(-c2cn(-c3ccc(SC(F)F)cc3)c3[n+]2CCC3)cc1OC	i	6.3*	i	i	-27	-2	32*	-39*
Cc1ccc(C)c(CN2C(=O)CSc3ccc(C(=O)NCC(C)CN4CCC(C)CC4)cc32)c1 (centres undefined)	i	6.8*	i	i	5	1	40*	-34*
